The entries come from a sample that favours the strongest signals as a whole.
Experiments:
Test in all cases: glycan array binding signal (z-score within array); higher = stronger binding
Conditions in all cases: glycan notation: IUPAC condensed, linker removed
[1] = biological target: GalNAc6S(b1-4)GlcNAc
Summary of the method: (§1)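 The binding signal is a Z-score computed within each array and averaged over linkers. Arrays of the same protein sequence at different concentrations or buffers were also averaged together. Data originate from 3228 arrays in the Consortium for Functional Glycomics database, kept only where the protein sequence was available.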

[2] = biological target: Glc(a1-4)Glc(a1-4)Glc(a1-4)Glc
Summary of the method: as §1

[3] = biological target: Glc(a1-6)Glc(a1-6)Glc(a1-6)Glc
Summary of the method: as §1

[4] = biological target: GlcA(b1-6)Gal
Summary of the method: as §1

[5] = biological target: GlcNAc(b1-2)[GlcNAc(b1-4)]Man(a1-3)[GlcNAc(b1-4)][GlcNAc(b1-2)[GlcNAc(b1-6)]Man(a1-6)]Man(b1-4)GlcNAc(b1-4)[Fuc(a1-6)]GlcNAc
Summary of the method: as §1

[6] = biological target: GlcNAc(b1-3)Gal(b1-4)GlcNAc(b1-2)Man(a1-3)[GlcNAc(b1-3)Gal(b1-4)GlcNAc(b1-2)Man(a1-6)]Man(b1-4)GlcNAc(b1-4)GlcNAc
Summary of the method: as §1

[7] = biological target: GlcNAc(b1-3)Gal(b1-4)GlcNAc(b1-3)Gal(b1-4)GlcNAc(b1-2)Man(a1-3)[GlcNAc(b1-3)Gal(b1-4)GlcNAc(b1-3)Gal(b1-4)GlcNAc(b1-2)Man(a1-6)]Man(b1-4)GlcNAc(b1-4)GlcNAc
Summary of the method: as §1

[8] = biological target: GlcNAc(b1-3)Gal(b1-4)GlcNAc(b1-3)Gal(b1-4)GlcNAc(b1-2)[GlcNAc(b1-3)Gal(b1-4)GlcNAc(b1-3)Gal(b1-4)GlcNAc(b1-6)]Man(a1-6)[GlcNAc(b1-3)Gal(b1-4)GlcNAc(b1-3)Gal(b1-4)GlcNAc(b1-2)Man(a1-3)]Man(b1-4)GlcNAc(b1-4)[Fuc(a1-6)]GlcNAc
Summary of the method: as §1

[9] = biological target: GlcNAc(b1-3)Gal(b1-4)GlcNAc(b1-3)Gal(b1-4)GlcNAc(b1-3)Gal(b1-4)GlcNAc(b1-2)Man(a1-3)[GlcNAc(b1-3)Gal(b1-4)GlcNAc(b1-3)Gal(b1-4)GlcNAc(b1-3)Gal(b1-4)GlcNAc(b1-2)Man(a1-6)]Man(b1-4)GlcNAc(b1-4)[Fuc(a1-6)]GlcNAc
Summary of the method: as §1

[10] = biological target: GlcNAc(b1-3)Gal(b1-4)GlcNAc(b1-3)Gal(b1-4)GlcNAc(b1-3)Gal(b1-4)GlcNAc(b1-2)[GlcNAc(b1-3)Gal(b1-4)GlcNAc(b1-3)Gal(b1-4)GlcNAc(b1-3)Gal(b1-4)GlcNAc(b1-6)]Man(a1-6)[GlcNAc(b1-3)Gal(b1-4)GlcNAc(b1-3)Gal(b1-4)GlcNAc(b1-3)Gal(b1-4)GlcNAc(b1-2)Man(a1-3)]Man(b1-4)GlcNAc(b1-4)[Fuc(a1-6)]GlcNAc
Summary of the method: as §1

[11] = biological target: Man(a1-2)Man(a1-6)[Man(a1-3)]Man(a1-6)[Man(a1-2)Man(a1-2)Man(a1-3)]Man
Summary of the method: as §1

[12] = biological target: Neu5Ac(a2-3)Gal(b1-3)[Fuc(a1-4)]GlcNAc(b1-3)Gal(b1-4)[Fuc(a1-3)]GlcNAc
Summary of the method: as §1

[13] = biological target: Neu5Ac(a2-3)Gal(b1-3)[Neu5Ac(a2-6)]GalNAc
Summary of the method: as §1

[14] = biological target: Neu5Ac(a2-3)Gal(b1-4)GlcNAc(b1-2)Man(a1-3)[GlcNAc(b1-2)Man(b1-4)GlcNAc(b1-2)Man(a1-6)]Man(b1-4)GlcNAc(b1-4)GlcNAc
Summary of the method: as §1

[15] = biological target: Neu5Ac(a2-3)Gal(b1-4)GlcNAc(b1-3)Gal(b1-4)GlcNAc
Summary of the method: as §1

[16] = biological target: Neu5Ac(a2-3)Gal(b1-4)GlcNAc(b1-3)Gal(b1-4)GlcNAc(b1-3)Gal(b1-4)GlcNAc(b1-2)Man(a1-3)[Neu5Ac(a2-3)Gal(b1-4)GlcNAc(b1-3)Gal(b1-4)GlcNAc(b1-3)Gal(b1-4)GlcNAc(b1-2)Man(a1-6)]GalNAc
Summary of the method: as §1

[17] = biological target: Neu5Ac(a2-3)Gal(b1-4)GlcNAc(b1-6)[Gal(b1-3)]GalNAc
Summary of the method: as §1

[18] = biological target: Neu5Ac(a2-3)Gal(b1-4)[Fuc(a1-3)]GlcNAc(b1-3)GalNAc
Summary of the method: as §1

[19] = biological target: Neu5Ac(a2-3)[GalNAc(b1-4)]Gal(b1-4)GlcNAc
Summary of the method: as §1

[20] = biological target: Neu5Ac(a2-6)Gal(b1-4)GlcNAc(b1-2)Man(a1-3)[GlcNAc(b1-2)Man(b1-4)GlcNAc(b1-2)Man(a1-6)]Man(b1-4)GlcNAc(b1-4)GlcNAc
Summary of the method: as §1

[21] = biological target: Neu5Ac(a2-6)Gal(b1-4)GlcNAc(b1-2)Man(a1-3)[Neu5Ac(a2-6)Gal(b1-4)GlcNAc(b1-2)Man(a1-6)]Man(b1-4)GlcNAc(b1-4)GlcNAc
Summary of the method: as §1

[22] = biological target: Neu5Ac(a2-6)Gal(b1-4)GlcNAc(b1-2)Man(a1-3)[Neu5Ac(a2-6)Gal(b1-4)GlcNAc(b1-2)Man(a1-6)]Man(b1-4)GlcNAc(b1-4)[Fuc(a1-6)]GlcNAc
Summary of the method: as §1

[23] = biological target: Neu5Ac(a2-6)Gal(b1-4)GlcNAc(b1-3)Gal(b1-4)GlcNAc(b1-3)Gal(b1-4)GlcNAc(b1-2)Man(a1-3)[Neu5Ac(a2-6)Gal(b1-4)GlcNAc(b1-3)Gal(b1-4)GlcNAc(b1-3)Gal(b1-4)GlcNAc(b1-2)Man(a1-6)]GalNAc
Summary of the method: as §1

[24] = biological target: Neu5Ac(a2-6)GalNAc(b1-4)GlcNAc6S
Summary of the method: as §1

[25] = biological target: Neu5Ac(a2-8)Neu5Ac(a2-8)Neu5Ac(a2-3)[Gal(b1-3)GalNAc(b1-4)]Gal(b1-4)Glc
Summary of the method: as §1

[26] = biological target: Neu5Ac9Ac(a2-6)Gal(b1-4)GlcNAc
Summary of the method: as §1

B1: BabA (Helicobacter pylori), O52269_HELPY (protein)
chain: AEDDGFYMSAGYQIGEAAQMVKNTKGIQELSDNYENLSNLLTRYSTLNTLIKLSADPSAVNAARENLGASAKNLIGDTKNSPAYQAVLLAINAAVGFWNVVGYVTQCGGNANGQKSTSSTTIFNNEPGYRSTSITCSLNGHMPGYYGPMSIENFKKLNEAYQILQTALKNGLPALKENNGTVNVTYSYTCSGEGNDNCSLQTTGVTNQNNGTKTETQTIDGKSVTTTISSKVVDSQ
- glycan array binding signal (z-score) [1]: -0.764
- glycan array binding signal (z-score) [2]: 0.344
- glycan array binding signal (z-score) [3]: 0.59
- glycan array binding signal (z-score) [4]: -0.267
- glycan array binding signal (z-score) [5]: -0.373
- glycan array binding signal (z-score) [6]: 0.363
- glycan array binding signal (z-score) [7]: 4.69
- glycan array binding signal (z-score) [8]: 3.66
- glycan array binding signal (z-score) [9]: 2.94
- glycan array binding signal (z-score) [10]: 2.92
- glycan array binding signal (z-score) [11]: -0.83
- glycan array binding signal (z-score) [12]: 0.749
- glycan array binding signal (z-score) [13]: 0.266
- glycan array binding signal (z-score) [14]: -1.52
- glycan array binding signal (z-score) [15]: -0.291
- glycan array binding signal (z-score) [16]: 9.34
- glycan array binding signal (z-score) [17]: 1.93
- glycan array binding signal (z-score) [18]: 0.626
- glycan array binding signal (z-score) [19]: -0.627
- glycan array binding signal (z-score) [20]: -0.829
- glycan array binding signal (z-score) [21]: -0.571
- glycan array binding signal (z-score) [22]: 1.19
- glycan array binding signal (z-score) [23]: 5.39
- glycan array binding signal (z-score) [24]: -0.637
- glycan array binding signal (z-score) [25]: 0.344
- glycan array binding signal (z-score) [26]: -0.224

From the supplement of paper PMC8728848
